Measured values from PubChem BioAssay (Tox21).
Records with an inconclusive call do not appear. Unmarked numbers belong to inactive results. Calls come from the whole dose curve; as a rule, active = well fitted cell-killing curve with a large enough effect in the repeat runs; inconclusive = weak or mixed curves, or effect the other way; inactive = flat fitted curve, though single readings scatter.

assay: qHTS RealTime-Glo MT Cell Viability Assay in HEK293 cells - 16 hour (AID 1224872); settings: RealTime-Glo luminescence; series mostly up to 76.8 µM; activity change, negative = cytotoxicity: at the top concentration; note: top concentration of the series differs between compounds; nearly all actives have a fitted effect of over 50% in size
Source text: National Center for Advancing Translational Sciences [NCATS]
NIH Chemical Genomics Center [NCGC]
U.S. Environmental Protection Agency [EPA]
National Institutes of Environmental Health Sciences [NIEHS]
National Toxicology Program [NTP]
U.S. Food and Drug Administration [FDA]
Measure of cell viability is critical in the cell-base assay. Analysis of cell viability is necessary for the characterization of cell responses to cytotoxic drugs and environmental stress. A RealTime-Glo MT Cell Viability Assay to monitor cell viability in real time of continues cell culture during 40 hours of compound treatment was used to screen Tox21 10K library compounds in Hek293 cells. The RealTime-Glo MT Cell Viability Assay is a nonlytic, homogeneous, bioluminescent method to measure cell viability in real time using a simple, plate-based method. The assay involves adding NanoLuc luciferase and a cell-permeant prosubstrate to cells in culture. Viable cells reduce the proprietary prosubstrate to generate a substrate for NanoLuc luciferase. This substrate diffuses from cells into the surrounding culture medium, where it is rapidly used by the NanoLuc Enzyme to produce a luminescent signal. The signal correlates with the number of viable cells, making the assay well suited for cytotoxicity studies.
Tox21 Assay Protocol Summary:
The mixture of Hek293 cell suspension and reagents were dispensed at 600cells/6 ul/well in 1536-well tissue culture treated black solid bottom plates using a Multidrop dispenser. After the assay plates were incubated at a 37 C/5% CO2 incubator for 5 hours, 23 nL of compounds dissolved in DMSO, positive and negative controls was transferred to the assay plate by a pintool work station. The plates were incubated at 37 C for 40 hours. The luminescence intensity were measured at 0h, 8h, 16h, 24h, 32h and 40h time points using ViewLux plate reader during compound treatment.
% is set by controls: 0 for no effect and ±100 for the full control effect.

SMILES | activity change, negative = cytotoxicity
CC[C@H](NC(C)C)[C@H](O)c1ccc(O)c2[nH]c(=O)ccc12 | 1.4% [at 35.3 µM]
O=P(c1ccccc1)(c1ccccc1)c1ccccc1 | -11.8%
OCC(O)c1ccccc1 (stereo not given) | 3.67%
Clc1nc2ccccc2nc1Cl | 13.7%
C/C(=C(\CCO)SS/C(CCO)=C(\C)N(C=O)Cc1cnc(C)nc1N)N(C=O)Cc1cnc(C)nc1N | 8.97% [at 35.3 µM]
COC=O | 11.7% [at 6.97 µM]
CCc1c(C)[nH]c2c1C(=O)C(CN1CCOCC1)CC2 (stereo not given) | 1.44% [at 35.3 µM]
CCC[Si](OC)(OC)OC | 0.268%
FC(F)(Cl)C(F)(Cl)Cl | 7.38%
C=C(C)C(=O)OCCCCCCCCCCOC(=O)C(=C)C | -16.4%
Cc1nc(C)c(C)nc1C | 20.3%
C[C@H]1C[C@H]2[C@@H]3CCC4=CC(=O)C=C[C@]4(C)[C@@]3(F)[C@@H](O)C[C@]2(C)[C@@]1(O)C(=O)COP(=O)(O)O | -3.56%
CCCC(=O)OCc1ccccc1 | 3.41%
Cc1c(Cl)cccc1Nc1ccccc1C(=O)O | 4.81% [at 35.3 µM]
O=C(O)COCC(=O)O | 3.62%
CCCc1nc(C)c2c(=O)[nH]c(-c3cc(S(=O)(=O)N4CCN(CC)CC4)ccc3OCC)nn12 | -20.9% [at 35.3 µM]
COc1ccc(CN(CCN(C)C)c2ncccn2)cc1 | -0.105% [at 35.3 µM]
C=CC(=O)NC(C)(C)C | 1.72%
CCCCCCOC(=O)c1ccccc1 | -10.1%
CC1(C)CC(=O)CC(C)(C)N1 | -1.66%

SMILES | activity change, negative = cytotoxicity
O=C(c1ccco1)N1CCNCC1 | 3.78% [at 35.3 µM]
O=c1[nH][nH]c2ccccc12 | -14.5%
CCOc1ccccc1O | -35.1%
CCCCCCCCC(=O)OCC(C)OC(=O)CCCCCCCC (stereo not given) | 0.728%
CCCCCCCCCCCCCCCCCCCl | 3.04% [at 6.97 µM]
O=c1[nH]nc(-c2ccc([N+](=O)[O-])o2)o1 | 3.79%
CCc1ccc2c(c1)C(=O)c1ccccc1C2=O | 18.7%
[O-][n+]1ccc(Cl)cc1 | 11.4%
O=C(Cl)c1cc(Cl)cc(Cl)c1 | -9.71%
CNc1ccccc1 | -3.68%
O=C1C=CCCC1 | -4.39%
CC(=O)Nc1ccccc1O | -7.37%
CCCC1CCCC(=O)O1 (stereo not given) | 0.376%
CC(C(=O)O)c1ccc(/C=C2\CCCCC2=O)cc1 (stereo not given) | 15.6% [at 35.3 µM]
CCc1ccc(C(=O)C(C)CN2CCCCC2)cc1 (stereo not given) | 0.135% [at 35.3 µM]
Cc1cc(C)n(CO)n1 | -4.36%
Cc1cccc(C)c1NC(=O)CN1CCCC1 | 2.57% [at 35.3 µM]
CCCCOc1ccc(N)cc1 | -0.675%
O=C1CCCN1CCO | -12%
CCCCCCCCCCCCCCCCC(=O)O | 0.423% [at 35.3 µM]
